Screens deposited in PubChem by National Center for Advancing Translational Sciences (NCATS).
Rows were chosen to be rich in hits. Some 7% of all compounds tested hit in one or more screens of this group.
PLK1 PBD inh – qHTS for Inhibitors of PLK1-PDB (polo-like kinase 1 - polo-box domain): Primary Screen | Plk1 PBD binding of FITC phosphopeptide, fluorescence polarization | 360,000 compounds, 2.8% hits | Serine/threonine-protein kinase PLK1 (Homo sapiens), P53350 | Potency, µM, inactives show max response, negative = inhibition, most hits filed as inhibitors; further: potency means the concentration at half of the fitted maximal effect; series mostly up to about 57 µM; on the % scale 0 is the no-effect control and ±100 the full control effect; nearly all actives have a fitted effect of over 65% in size
JMJD2A Tudor inh – qHTS Assay for Inhibitors of JMJD2A-Tudor Domain. AlphaScreen JMJD2A-Tudor / H3K4me3 peptide binding. 390,000 compounds, 4.4% hits. Potency, µM (titrated, usually from 114 µM), for inactives: at the top dose activity change, negative = inhibition, usual class: inhibitors; further: potency means the concentration at half of the fitted maximal effect; on the % scale 0 is the no-effect control and ±100 the full control effect; nearly all actives have a fitted effect of over 50% in size
KAT2A inh – qHTS Assay for Inhibitors of GCN5L2 | Potency, µM (titrated, usually from 58.9 µM), inactives show at the highest dose activity change, negative = inhibition, usual class: inhibitors | GCN5L2 HAT assay, ThioGlo1 CoA-SH fluorescence | 390,000 compounds, 0.21% hits; further: potency means the concentration at half of the fitted maximal effect; on the % scale 0 is the no-effect control and ±100 the full control effect
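ThioGlo1-coupled HAT assay: 20nM GCN5L2, 70uM acetyl-CoA, 75uM H3(1-25) peptide, pH 7.5. Fluorescence read at 340/540nm at start and after 20 min at room temperature.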
HP1b binding inh – HTS for Inhibitors of HP1-beta Chromodomain Interactions with Methylated Histone Tails. AlphaScreen HP1-beta / biotin-H3K9me3 peptide binding. Potency, µM (top dose mostly 114 µM), for inactives: at the top dose activity change, negative = inhibition, hits mostly inhibitors. 390,000 compounds, 0.56% hits; further: potency means the concentration at half of the fitted maximal effect; nearly all actives have a fitted effect of over 70% in size
Target sequence (P83916 whole entry, looked up): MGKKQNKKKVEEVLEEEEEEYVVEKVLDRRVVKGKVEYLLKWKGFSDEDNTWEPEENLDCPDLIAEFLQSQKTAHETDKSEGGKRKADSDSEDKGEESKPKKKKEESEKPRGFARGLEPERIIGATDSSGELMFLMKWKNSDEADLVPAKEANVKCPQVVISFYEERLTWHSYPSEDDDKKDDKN
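Compound inhibition of the preformed complex between 50 nM HP1-beta and 50 nM biotinylated H3K9me3 peptide was read by AlphaScreen. Buffer was PBS pH 7.4 with 0.01% Tween-20. Incubations ran 30 min at room temperature, with 10 ug/mL donor/acceptor beads.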
PI5P4K alpha inh – qHTS for Inhibitors of phosphatidylinositol 5-phosphate 4-kinase (PI5P4K). AID 652105, 2013. max response, %. PI5P4Kalpha enzyme, ADP-Glo luminescence, 60 min; active compounds read low. 330,000 compounds, 1.2% hits. Phosphatidylinositol 5-phosphate 4-kinase type-2 alpha (Homo sapiens), P48426; active means max response of -50% or lower; inconclusive means between -30% and -50%; inactive means -30% or higher; further: value at the top dose of about 77 µM; on the % scale 0 is the no-effect control and ±100 the full control effect
Target sequence (P48426 whole entry, looked up): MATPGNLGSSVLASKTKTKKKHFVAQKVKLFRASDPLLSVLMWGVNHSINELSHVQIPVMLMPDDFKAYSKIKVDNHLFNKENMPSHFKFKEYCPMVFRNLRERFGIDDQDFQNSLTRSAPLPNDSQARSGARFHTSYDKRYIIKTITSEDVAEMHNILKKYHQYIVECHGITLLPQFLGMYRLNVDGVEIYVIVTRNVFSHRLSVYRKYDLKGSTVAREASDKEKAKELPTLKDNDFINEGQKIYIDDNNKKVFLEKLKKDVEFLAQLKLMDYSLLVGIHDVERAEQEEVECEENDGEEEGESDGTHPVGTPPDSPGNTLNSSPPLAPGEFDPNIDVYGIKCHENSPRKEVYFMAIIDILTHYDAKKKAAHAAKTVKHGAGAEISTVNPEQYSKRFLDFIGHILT
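ADP-Glo luminescence end-point read after a 60 min room-temperature kinase reaction of PI5P4Kalpha plus substrate, initiated with ATP at 5 microM final. Buffer: 0.038 M HEPES pH 7.4, EGTA, 0.1% CHAPS, 5% DMSO.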
BAZ2B block – qHTS Assay for Inhibitors of BAZ2B | AlphaScreen BAZ2B-H3K14Ac peptide displacement | Potency, µM (top dose mostly 114 µM), for the others: top-dose activity change, negative = inhibition, hits mostly inhibitors | 360,000 compounds, 4.4% hits | AID 504333, 2011; further: potency means the concentration at half of the fitted maximal effect; on the % scale 0 is the no-effect control and ±100 the full control effect; nearly all actives have a fitted effect of over 60% in size
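BAZ2B (50 nM) with biotin-H3(5-23)K14Ac peptide (50 nM) in PBS pH 7.4, 0.01% Tween-20, preformed 30 min, then compound 30 min at room temperature; top concentration 110uM. AlphaScreen streptavidin donor/nickel chelate acceptor beads (10 ug/mL final), 20 min dark, signal read.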
ADP-Glo interf – qHTS for Inhibitors of PI5P4K: ADP-Glo counter assay; ADP-Glo detection counter-screen, luciferase luminescence, no enzyme; Potency, µM (series often up to 76.9 µM), inactives show at the highest dose activity change, negative = inhibition, usual class: inhibitors; AID 743285, 2014; 1,100 tested, under 10 active; shares compounds with PI5P4K alpha inh
Active calls of the source: *; ? = inconclusive; / = no result shown; [ ] = remark or other dose. Unless noted, the call rests on the fitted dose curve; in most records, active means well fitted curve in the direction sought with a large enough effect; inconclusive means small, poorly fitted or top-dose-only effect, or another doubt; inactive means no such curve, though single readings can be large; an effect the other way counts as inactive or inconclusive.

SMILES	PLK1 PBD inh	JMJD2A Tudor inh	KAT2A inh	HP1b binding inh	PI5P4K alpha inh	BAZ2B block	ADP-Glo interf
Cc1nn(C)c(Cl)c1C(=O)NC(C(=O)O)c1ccccc1 (centres undefined)	-10%	-15%	-7%	33%	-4	-17%	/
COc1ccc(OC)c(N(C(=O)c2ccco2)C(C(=O)NC2CCCC2)c2cc(OC)c(OC)c(OC)c2)c1 (centres undefined)	4%	-6%	-5%	33%	4	6%	/
N=C1SC(CC(=O)Nc2ccccc2[N+](=O)[O-])C(=O)N1c1ccccc1 (centres undefined)	0%	-5%	-7%	57%	2	-31%	/
CC1CCCCN1C(=O)Cn1cnc2cc([N+](=O)[O-])ccc2c1=O (centres undefined)	9.5µM*	14µM*	2%	-14%	-69*	?	-3%
Cc1cc(OCC(=O)Nc2cc(-c3nc4ccccc4[nH]3)ccc2C)ccc1Cl	/	-21%	-3%	34%	/	-33%	/
CCOC(=O)c1c(N)sc(C(=O)N2CCCCCC2)c1C	-14%	-8%	1%	6%	3	4%	/
COc1ccc(-c2cc(CNc3nc(NC(C)C)nc4cc(-c5ccccc5)sc34)on2)cc1	5%	/	/	/	/	/	-15%
OCCCCCNc1ncnc2ccccc12	-3%	1%	-1%	43%	2	-3%	/
CCS(=O)(=O)N1Cc2ccccc2CC1C(=O)Nc1nnc(SCc2ccc(C#N)cc2)s1 (centres undefined)	-14%	-18%	-2%	24%	-57*	2%	5%
Cc1ccc(NC(=O)COC(=O)CSC(=S)N2CCOCC2)cc1	-7%	1%	5%	60%	1	-15%	/
CC[C@H](C)[C@@H]1NC(=O)[C@H](Cc2ccc(O)cc2)NC(=O)[C@@H](N)CSSC[C@@H](C(=O)N2CCC[C@H]2C(=O)N[C@@H](CC(C)C)C(=O)NCC(N)=O)NC(=O)[C@H](CC(N)=O)NC(=O)[C@H](CCC(N)=O)NC1=O	/	/	3%	/	/	/	/
CSCCOC(=O)c1[nH]c2c(c1C)C(=O)CC(c1ccco1)C2 (centres undefined)	-29%	35µM*	-24%	?	-66*	45µM*	5%
Cn1nnc2cc(C(=O)NC3CC3)ccc21	-4%	-11%	/	7%	-59*	12%	-1%
Cc1ccc(CSCC(=O)N2CCOCC2)cc1	3µM*	?	-10%[0.501 µM]	-3%	-52*	-5%	-2%
COCc1ccc(C(=O)N2CCCC(C(=O)c3ccc(SC)cc3)C2)o1 (centres undefined)	-5%	0%	-2%	13%	4	3%	/
OC(CNCc1ccccc1)c1ccccc1 (centres undefined)	-7%	-13%	-3%	13%	4	6%	/
Cc1ccc(S(=O)(=O)C(CNC(=O)C(=O)NCCc2ccc(Cl)cc2)c2cccs2)cc1 (centres undefined)	/	-19%	-3%	10%	/	-2%	/
CCC(C)(C)NC(=O)C1CCC(CNS(=O)(=O)c2ccc3c(c2)CC(C)N3C(C)=O)CC1 (centres undefined)	/	-18%	-3%	15%	/	-18%	/
CN1CCN(C(c2ccccc2)c2ccc(Cl)cc2)CC1 (centres undefined)	-15%	-22%	1%	5%	-52*	1%	1%
CCN(CC)CCOCCOc1cc(C)c(Cl)c(C)c1	-4%	-18%	0%	17%	/	-6%	/
CN(c1ccccc1)S(=O)(=O)c1cccc(C(=O)NCC(=O)Nc2ccc(F)c(F)c2F)c1	2%	-2%	-7%	29%	-5	/	/
O=C(O)c1ccc(Nc2nc3ccccc3nc2NS(=O)(=O)c2cccs2)cc1	?	-23%	-9%	53%	?	-10%[57.1 µM]	-8%
O=C(O)COc1ccccc1/C=N/NC(=O)CSc1nc2ccccc2c(=O)n1-c1ccccc1	-8%	-28%	-15%	1%	-11	?	/
Cc1c(C(=O)O)sc2ncnc(N3CCCCC3C)c12 (centres undefined)	-8%	-2%	-2%	25%	/	9%	0%
O=c1cc(O)c2sc(Nc3cccc(C(F)(F)F)c3)nc2[nH]1	-20%	-26%	2%	-8%	-84*	-33%	-8%
SMILES	PLK1 PBD inh	JMJD2A Tudor inh	KAT2A inh	HP1b binding inh	PI5P4K alpha inh	BAZ2B block	ADP-Glo interf
Cc1ccsc1/C=N/N1CCN(c2ccccc2)CC1	2%	?	0%	-17%	/	?	/
CS(=O)(=O)c1ccc2nc(NC(=O)c3ccc(NS(=O)(=O)c4cccc([N+](=O)[O-])c4)cc3)sc2c1	-26%	1%	-15%	7%	-57*	-3%	-7%
NC(=O)c1ccc(-n2c(CCC(=O)O)ccc2-c2cccs2)cc1	-13%	-26%	?	?	-80*	-32%	2%
Cc1cc(C)cc(C(=O)NCC(=O)NNC(=O)CSc2ccccc2F)c1	4%	2%	-3%	50%	1	-4%	/
CCOc1cccc(C(=O)Nc2nc3c(s2)CC(C(C)(C)C)CC3)c1 (centres undefined)	/	-14%	0%	32%	/	?	/
Cn1c(=O)c2[nH]c(-c3ccc(S(=O)(=O)O)cc3)nc2n(C)c1=O	0%	?	-25%	28%	-54*	/	-4%
N#Cc1nc(COc2cccc(Cl)c2)oc1N1CCN(c2ccccc2)CC1	-1%	?	-22%	-29%	/	?	/
Cc1ccc(C)c(OC(C)C(=O)Nc2ccc(S(=O)(=O)Nc3nccs3)cc2)c1 (centres undefined)	-18%	-33%	-6%	?	-62*	-28%	0%
O=C(NC1CC1)C1CCN(S(=O)(=O)c2cc([N+](=O)[O-])ccc2Cl)CC1	?	8.9µM*	?	7%	-56*	32µM*	-6%
CCN1CCN(c2nc3c(S(=O)(=O)c4ccc(C)cc4)nnn3c3ccsc23)CC1	/	-25%	-2%	23%	/	?	/
Nc1[nH]c(C(=O)c2ccccc2)c(-c2ccccc2Br)c1C(=O)c1ccccc1	-1%	/	/	/	-6	/	/
CC(=O)Nc1ccc(CNc2nc(NC(C)C)nc3cc(-c4ccccc4)sc23)cc1	1%	/	/	/	/	/	-2%
CCOc1cccc(NC(=O)CSc2sc3c(O)cc(=O)[nH]c3c2C#N)c1	-25%	-15%	-5%	13%	-60*	-27%	1%
